Screening results deposited in PubChem BioAssay by several laboratories.
Compounds with a hit are over-represented: about 2.3% of the library has one in this group of screens.
Calb FLC: affects C. albicans growth with fluconazole. AID 1979. growth inhibition, % (test concentration not listed). C. albicans CaCi-2 (fluconazole-resistant clinical isolate) + fluconazole, Alamar Blue growth, 48 h. 300,000 compounds, 0.57% hits;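 active = growth inhibition above about 58% in most replicates, limit read from the data, passing the limit was not always enough; inconclusive = exactly half the replicates above a set limit; inactive = most replicates below a set limit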;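 note: all wells also contain fluconazole at 8 µg/ml as a sub-toxic cotreatment; 0% = median of DMSO wells and 100% = median of geldanamycin control wells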
Rpn11 block: Rpn11 (human) deubiquitinase inhibition | O00487 | human 26S proteasome, Ub4-pepOG fluorescence polarization; 20S core pre-blocked with epoxomicin | inhibition, % at 20 µM | 360,000 compounds, 0.59% hits;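 active = inhibition at 20 µM, scaled to each plate's controls, above about 33%, limit read from the data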
IDE cell inh: inhibitors of human insulin-degrading enzyme in cells; P14735; HEK cells, FAbetaB cleavage, fluorescence polarization; inhibition, % at 5.59 µM; 320,000 compounds, 0.41% hits; AID 434962;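 active = percent inhibition above the average of all tested compounds plus 3 SD, set per screening campaign, cut at about 16% in these data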;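 note: IDE supplied by intact live HEK cells; FP after avidin binding of uncleaved biotin substrate so inhibition keeps polarization high; 0% = DMSO wells and 100% = 60 µM reference IDE inhibitor Ii1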
Rin1-Abl PPI inh: blocks binding of human Rin1 to Abl; inhibition, % at 7.35 µM; 360,000 compounds, 0.4% hits; TR-FRET Rin1/Abl binding, biochemical; in the data active = inhibition above about 5%, passing the limit was not always enough
TPT1 inh: C. albicans TPT1 enzyme inhibition; 300,000 compounds, 0.81% hits; recombinant caTPT1, FP RNA substrate dephosphorylation; inhibition, % at 5 µM;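 active = inhibition above the mean of all tested compounds plus 3 SD, set per screening campaign, cut at about 24% in these data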;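 note: plate controls were DMSO alone for no effect and ferristatin control at 100 nM for full effect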
IDE act: activators of human insulin-degrading enzyme in cells. activation, % at 5.96 µM. HEK cells, FAbeta-B cleavage, fluorescence polarization; 0% vehicle, 100% cell-free pure enzyme wells. P14735. AID 493087. 340,000 compounds, 0.073% hits;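 active = activation above the mean of all tested compounds plus 3 SD, set per screening campaign, cut at about 17% in these data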
TPT1 inh confirm: TPT1 (C. albicans) inhibition, confirmation; shares compounds with TPT1 inh; recombinant caTPT1, fluorescence polarization, RNase T1 coupled; inhibition, % at 5 µM; 2,400 compounds, 74% hits; AID 2149;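 active = inhibition above the primary screen limit, the mean inhibition of all tested compounds plus 3 SD, cut at about 25% in these data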
RNase T1 counter: counter-screen for TPT1 inhibitors: inhibitors of Aspergillus oryzae RNase T1; inhibition, % at 5 µM; RNase T1 cleavage, fluorescence polarization, 1536-well; 2,400 compounds, 83% hits; shares compounds with TPT1 inh; AID 2153;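 active = inhibition above the solvent-only control well mean plus 3 SD, limit set per screening run, cut at about 23% in these data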;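 note: plate controls were DMSO wells with enzyme for no effect and wells without RNase T1 for full effect; inhibitors block cleavage so intact labeled substrate keeps polarization high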
Starred values were filed as active, the others as inactive; u = inconclusive; x = no result given; + = active, no number.

SMILES | Calb FLC | Rpn11 block | IDE cell inh | Rin1-Abl PPI inh | TPT1 inh | IDE act | TPT1 inh confirm | RNase T1 counter
Cc1ccc(NS(=O)(=O)c2c(C)[nH]c(C)c2C(=O)N2CCCCC2)cc1Cl | 4 | 0 | 5 | 1 | -1 | 0 | x | x
COc1ccc(CN2CC[C@H]3C=CCc4cccc(c43)C2)cc1 | x | -15 | 8 | 2 | x | 2 | x | x
Cc1cc(NC(=O)/C(C#N)=C/c2ccc(-c3ccc(SC(F)F)cc3)o2)n(-c2ccccc2)n1 | -4 | x | -4 | 2 | 57* | -3 | 57* | 66*
COc1cc(OC)cc(-c2c(-c3ccsc3)c3cc(Br)ccc3n2C)c1 | x | 4 | -2 | 0 | x | -3 | x | x
CCC(C)n1cnc2c(c1=O)c1nc3ccccc3nc1n2-c1ccc2c(c1)OCCO2 (configuration not stated) | -10 | 2 | -2 | 4 | 1 | 4 | x | x
COc1ccc(N(Cc2cc(=O)[nH]c3ccccc23)C(C)=O)cc1 | 1 | -6 | -7 | -1 | -1 | -6 | x | x
O=C(Nc1ccc(F)c(Cl)c1)c1cc(C2CCCN(S(=O)(=O)c3cccc4cccnc34)C2)on1 (configuration not stated) | x | 1 | x | -1 | x | x | x | x
CN(CC(=O)Nc1ccc(F)c(F)c1F)C(=O)Cc1ccc2c(c1)OCCO2 | -5 | -5 | -2 | 1 | 3 | -5 | x | x
CCOc1ccc(NC(=O)CN(c2ccc([N+](=O)[O-])cc2)S(=O)(=O)c2ccccc2)cc1 | 3 | -6 | 4 | -3 | -5 | -2 | x | x
Cc1cc(=O)[nH]c(SCC(=O)c2ccccc2)c1C#N | 27 | 21 | 8 | 1 | 51* | 1 | 31* | 45*
COC1=C/C(=C/c2c(N)n3c(nc2=O)sc2cc(S(C)(=O)=O)ccc23)C=CC1=O | -3 | x | 8 | -4 | 54* | -45 | 147* | 143*
CCCN1C(=O)S/C(=C\c2ccc(N3CCOCC3)o2)C1=O | 38 | x | 0 | 1 | + | -79 | 188* | 169*
Cn1cc(C(=O)N/N=C/c2c(O)ccc3ccccc23)ccc1=O | 36 | 25 | 15 | -3 | 57* | -7 | 70* | 54*
CN1C(=O)/C(=C/c2ccc(O)c([N+](=O)[O-])c2)NC1=S | 24 | -2 | 1 | -5 | -1 | 10 | x | x
CCC(C)N1C(=O)/C(=C/c2c(NCCCOC(C)C)nc3c(C)cccn3c2=O)SC1=S (configuration not stated) | x | 7 | 14 | -2 | 151* | -34 | 165* | 156*
Cc1cccc(C)c1-n1c(C)cc(/C=N\Nc2ccc([N+](=O)[O-])cn2)c1C | 3 | x | 2 | 4 | 75* | 1 | 67* | 79*
CN(C)c1ccc(CNC(=O)/C=C/[C@H]2O[C@@H](n3ccc(=O)[nH]c3=O)[C@H](O)[C@@H]2O)cc1 | x | -7 | x | 5 | x | x | x | x
CSc1nnc(C)c(/C=C/Nc2ccc(C)cc2)n1 | 22 | x | 9 | -3 | 156* | -8 | 134* | 128*
CCN(CC)CCC(=O)N1C/C(=C/c2ccccc2)C(=O)/C(=C\c2ccccc2)C1 | x | -3 | x | 1 | x | 0 | x | x
N#Cc1c(C(F)(F)F)cc(-c2ccco2)nc1SCc1ccccn1 | -3 | x | 1 | 2 | 27* | 0 | 18 | 23*
Cc1ccsc1/C=C1/SC(=O)N(CC(=O)N2CCOCC2)C1=O | 0 | 1 | 6 | -4 | 70* | -1 | 6 | 9
Nc1nc(N)c2ncc(C(=O)CCc3ccccc3)nc2n1 | 17 | 22 | 10 | 5 | 41* | -2 | 44* | 56*
Cc1ccc2nc(NC(=O)C3CCCN(S(=O)(=O)c4cccc5nonc45)C3)sc2c1 (configuration not stated) | 3 | x | 6 | x | 10 | x | x | x
CCc1ccc(OCC(=O)NC(=S)Nc2ccc(C)cc2C)c(Br)c1 | 4 | -1 | 2 | 0 | 4 | -5 | x | x
CCOC(=O)CN(C(=O)CSc1nnnn1C)c1ccccc1 | x | 0 | 1 | -2 | x | -4 | x | x
SMILES | Calb FLC | Rpn11 block | IDE cell inh | Rin1-Abl PPI inh | TPT1 inh | IDE act | TPT1 inh confirm | RNase T1 counter
CN1CCN(S(=O)(=O)c2cccc(C(=O)Nc3sc4c(c3-c3nc5ccccc5[nH]3)CCCC4)c2)CC1 | -3 | 33 | 3 | 0 | 33* | -5 | 35* | 48*
COc1nn(-c2nc(-c3ccccc3)cc(C(F)(F)F)n2)cc1[N+](=O)[O-] | 0 | -1 | -5 | 5 | 55* | -3 | 2 | 5
Cc1ccc(OCc2cc(C(=O)NC3CCOC3)no2)cc1C (configuration not stated) | 1 | 0 | -4 | 2 | 2 | -1 | x | x
Cc1ccc(CC(=O)CCc2ccccc2)cc1 | 11 | -2 | -3 | 1 | 34* | 1 | 5 | 5
COc1ccc(NC(=O)c2cccc(OS(=O)(=O)N(C)C)c2)cc1 | 42 | 6 | 4 | 0 | -1 | -3 | x | x
CC1CC/C(=C\c2ccc3c(c2)OCO3)C(=O)/C1=C/c1ccc2c(c1)OCO2 (configuration not stated) | -31 | 22 | 10 | -1 | 31* | 3 | 15 | 21
CC(C)C(C(=O)O)N1C(=O)/C(=C/c2cccn2C)SC1=S (configuration not stated) | x | x | 7 | 0 | 106* | -11 | 125* | 134*
O=C(COc1ccc(F)c(Cl)c1)N1CCCCCCC1 | 1 | -6 | 5 | -2 | -2 | -4 | x | x
COc1ccc2c(c1)C1=NN(/C(C)=C/C(C)=O)C(c3ccc(F)cc3)C1CC2 (configuration not stated) | 5 | 15 | 2 | 0 | 4 | 4 | x | x
O=C1NC(=S)S/C1=C\c1ccc(SCc2ccccc2)o1 | x | 84* | 4 | 4 | 47* | 3 | 46* | 65*
COc1cc(/C=C/C(=O)O)ccc1O | 9 | -1 | -7 | 0 | -3 | 3 | x | x
Nc1ccc2c(c1)C/C(=C/c1ccco1)C2=O | -22 | -20 | 2 | 2 | 26* | 2 | -3 | 10
Cc1ccccc1NC(=O)Cn1c(CCC(=O)O)ccc1-c1cccs1 | -14 | -2 | 8 | 2 | 3 | 4 | x | x
C=CCn1ccc(=NC=C(C#N)C#N)c2ccccc21 | 12 | 36 | 2 | -7 | 31* | 0 | 45* | 57*
N#Cc1ccccc1Cn1c(=O)n(CCC(=O)NCc2ccco2)c(=O)c2ccccc21 | -11 | -2 | 0 | -1 | + | 0 | 20 | 25*
CCOc1cccc(OCCOCCNC(C)(C)C)c1 | -23 | 0 | -3 | 2 | 38* | 6 | 8 | 10
COc1cccc(/C=C2/CCC(CN(C)C)C2=O)c1 (configuration not stated) | x | 7 | x | 1 | x | -12 | x | x
CC(O)CC(C(=O)NNc1ccccc1)C(=O)NNc1ccccc1 (configuration not stated) | u | 2 | 1 | 0 | -2 | 0 | x | x
COc1ccc(N(C(=O)c2cccnc2)S(=O)(=O)c2cccc([N+](=O)[O-])c2)cc1 | 32 | 1 | -7 | 3 | 68* | 5 | 5 | 7
O=C(/C=C/N1CCOCC1)c1coc2ccccc12 | -3 | 13 | 7 | -4 | 26* | 7 | 1 | 14
